Data taken from PubChem BioAssay AID1159580 (chemical genetic matrix, 2015).
Values joined by “and” are separate entries in the source; they are usually repeats but may differ in a detail not shown here. Equal entries are not always repeated. The whole screen tested about 5,500 compounds, of which about 2,000 (36%) were called active. Inconclusive results (about 18%) are left out. No stated cut-off is given here; in the data, active means normalized growth mostly below about 0.91 (no sharp cut-off); inconclusive means no clear call, values can overlap the other calls; inactive means mostly above about 0.92. The list shows a part of the results.

Experiment: chemical genetic growth profiling, strain panel (AID 1159580);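 further: tested at 20 µM; growth read once vehicle control cultures reached saturation at 30 °C; 1 = growth at the plate median or of vehicle wells; lower values mean less growth of the strain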
Conditions: S. cerevisiae deletion strains, growth OD

Measured: normalized growth

Cc1cc(=O)n(-c2ccccc2)n1C
inactive: locus YAL013W, strain DEP1, active compounds read low 1.02 | locus YAL021C, strain ccr4, active compounds read low 0.962 | locus YAL026C, strain drs2, active compounds read low 1 | locus YAL030W, strain snc1, active compounds read low 1 | locus YBL061C, strain skt5, active compounds read low 0.992 | locus YBR009C, strain hhf1, active compounds read low 1.06 | locus YBR021W, strain FUR4, active compounds read low 1 | locus YBR023C, strain chs3, active compounds read low 0.987 | locus YBR171W, strain sec66, active compounds read low 0.987 | locus YBR229C, strain ROT2, active compounds read low 1.01 | locus YBR231C, strain swc5, active compounds read low 1.01 | locus YBR279W, strain paf1, active compounds read low 0.995 | locus YCL011C, strain gbp2, active compounds read low 0.995 | locus YCL016C, strain dcc1, active compounds read low 0.979 | locus YCL029C, strain bik1, active compounds read low 0.996 | locus YCL061C, strain MRC1, active compounds read low 0.981 | locus YCL069W, strain vba3, active compounds read low 0.997 | locus YCR088W, strain abp1, active compounds read low 0.991 | locus YDL005C, strain med2, active compounds read low 0.991 | locus YDL035C, strain GPR1, active compounds read low 1.04 | locus YDL040C, strain nat1, active compounds read low 0.991 | locus YDL074C, strain BRE1, active compounds read low 1.02 | locus YDL101C, strain DUN1, active compounds read low 0.999 | locus YDL185W, strain tfp1, active compounds read low 0.994 | locus YDL192W, strain arf1, active compounds read low 0.989 | locus YDR001C, strain nth1, active compounds read low 0.983 | locus YDR069C, strain doa4, active compounds read low 1.02 | locus YDR101C, strain arx1, active compounds read low 0.983 | locus YDR137W, strain rgp1, active compounds read low 0.978 | locus YDR159W, strain sac3, active compounds read low 1.01 | locus YDR162C, strain NBP2, active compounds read low 1.04 | locus YDR195W, strain ref2 0.998 | locus YDR297W, strain sur2, active compounds read low 0.99 | locus YDR318W, strain mcm21, active compounds read low 0.989 | locus YDR334W, strain swr1, active compounds read low 0.986 | locus YDR335W, strain msn5, active compounds read low 0.992 | locus YDR388W, active compounds read low 0.986 | locus YDR392W, strain spt3, active compounds read low 0.94 | locus YDR502C, strain sam2, active compounds read low 0.994 | locus YEL003W, strain gim4, active compounds read low 1 | locus YEL037C, strain rad23, active compounds read low 0.995 | locus YEL061C, strain CIN8 (second series), active compounds read low 0.99 | locus YEL061C, strain CIN8, active compounds read low 1 | locus YER015W, strain faa2, active compounds read low 0.985 | locus YER016W, strain bim1, active compounds read low 0.996 | locus YER110C, active compounds read low 0.987 | locus YER111C, strain swi4, active compounds read low 0.984 | locus YER155C, strain BEM2 (second series), active compounds read low 1.01 | locus YER155C, strain BEM2, active compounds read low 1 | locus YER167W, strain BCK2, active compounds read low 1.02 | locus YFR010W, strain ubp6, active compounds read low 1 | locus YGL078C, strain dbp3, active compounds read low 0.982 | locus YGL086W, strain mad1, active compounds read low 0.989 | locus YGL167C, strain pmr1, active compounds read low 0.996 | locus YGL173C, strain kem1, active compounds read low 0.992 | locus YGL227W, strain vid30, active compounds read low 0.993 | locus YGL240W, strain doc1, active compounds read low 1 | locus YGL248W, strain PDE1, active compounds read low 0.999 | locus YGL253W, strain hxk2, active compounds read low 0.975 | locus YGR078C, strain PAC10, active compounds read low 1 | locus YGR135W, strain pre9, active compounds read low 1 | locus YGR229C, strain SMI1, active compounds read low 1.04 | locus YGR252W, strain gcn5, active compounds read low 1 | locus YHR013C, strain ard1, active compounds read low 0.982 | locus YHR027C, strain rpn1, active compounds read low 1.02 | locus YHR030C, strain SLT2, active compounds read low 1.01 and 0.973 | locus YHR079C, strain IRE1 (second series), active compounds read low 0.984 | locus YHR079C, strain IRE1, active compounds read low 1.03 | locus YHR094C, strain hxt1, active compounds read low 0.986 | locus YHR129C, strain ARP1, active compounds read low 1.01 | locus YHR142W, strain chs7, active compounds read low 0.963 | locus YHR200W, strain rpn10, active compounds read low 1 | locus YIL066C, strain RNR3, active compounds read low 1.04 | locus YIL073C, strain SPO22, active compounds read low 1.03 | locus YIL125W, strain kgd1, active compounds read low 0.986 | locus YIR030C, strain dcg1, active compounds read low 0.987 | locus YJL095W, strain BCK1 (second series), active compounds read low 0.999 | locus YJL095W, strain BCK1, active compounds read low 1 and 1.01 | locus YJL115W, strain asf1, active compounds read low 0.994 | locus YJL129C, strain trk1, active compounds read low 0.978 | locus YJL134W, strain LCB3, active compounds read low 1.01 | locus YJL154C, strain vps35, active compounds read low 0.991 | locus YJL164C, strain tpk1, active compounds read low 1.02 | locus YJL166W, strain qcr8, active compounds read low 0.953 | locus YJL168C, strain set2, active compounds read low 0.983 | locus YJL187C, strain SWE1 (second series), active compounds read low 0.987 | locus YJL187C, strain SWE1, active compounds read low 0.996 | locus YJR043C, strain POL32, active compounds read low 1.04
